According to PubChem BioAssay:
For part of these data: Results with a measured potency or affinity are listed apart. Calls of active or inactive are those of the source.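 Rule for the calls, unless noted: active = earlier screen potentiator hit that boosts the TRPC4 ion channel at some dose, with a dose response; inactive = no potentiation, no dose response, or not a prior hit.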

Columns and labels:
[1] = system: TRPC4 beta (transient receptor potential cation channel C4), mouse; assay: activators of mouse TRPC4 channel, confirmation, cell-based, Fluo4 calcium, HEK293 TRPC4beta/mu-opioid, duplicates, 10 µM (AID 2426;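 active = fluorescence ratio normalized to control raised more than 50% in primary screen plus both repeat runs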;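 for activation: percent rise of integrated ratio over buffer wells lacking compound which define 0%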); details: Fluo4 calcium fluorescence, at 10 µM; stronger effect = higher value
[2] = system: transient receptor potential cation channel C4 beta (TRPC4), mouse; assay: activators of mouse TRPC4 channel, confirmation, cell-based, second round, Fluo4, HEK293 TRPC4beta/mu-opioid, 1 µM (AID 2461;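 active = primary screen active and over 50% activation in each of two duplicate runs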;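 for activation: 0% = wells without test compound as baseline of integrated fluorescence ratio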); details: Fluo4 calcium fluorescence, at 1 µM; stronger effect = higher value
[3] = system: TRPC4 (transient receptor potential cation channel C4 beta), mouse; assay: positive allosteric modulators of mouse TRPC4, confirmation, cell-based, second round, Fluo-4, HEK293 TRPC4beta/mu-opioid, 1 µM (AID 2554;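 active = primary screen hit whose fluorescence ratio, in both repeats, exceeds the weak agonist control mean by 3 SD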); details: DAMGO EC20, Fluo-4 calcium flux, at 1 µM; stronger effect = higher value
[4] = system: TRPC4 beta (transient receptor potential cation channel C4), mouse; assay: positive allosteric modulators of mouse TRPC4, confirmation, cell-based, Fluo-4, HEK293 TRPC4beta/mu-opioid (AID 2555;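 active = primary screen hit whose calcium fluorescence ratio, in both repeats, exceeds the weak agonist control mean by 3 SD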); details: DAMGO EC20, Fluo-4 calcium flux, at 10 µM; stronger effect = higher value
[5] = molecular target: Short transient receptor potential channel 4 (Mus musculus) (UniProt Q9QUQ5); assay: inhibitors of mouse TRPC4 channel, confirmation, cell-based, Fluo4, HEK293 TRPC4beta/mu-opioid (AID 2636;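 active = calcium signal cut by more than 3 SD below the full-agonist control yet still positive, in both repeats and the earlier primary screen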); details: DAMGO, Fluo4 calcium flux, at 10 µM; stronger effect = higher value
Sequence of Short transient receptor potential channel 4 (Mus musculus) (Q9QUQ5 whole entry, looked up): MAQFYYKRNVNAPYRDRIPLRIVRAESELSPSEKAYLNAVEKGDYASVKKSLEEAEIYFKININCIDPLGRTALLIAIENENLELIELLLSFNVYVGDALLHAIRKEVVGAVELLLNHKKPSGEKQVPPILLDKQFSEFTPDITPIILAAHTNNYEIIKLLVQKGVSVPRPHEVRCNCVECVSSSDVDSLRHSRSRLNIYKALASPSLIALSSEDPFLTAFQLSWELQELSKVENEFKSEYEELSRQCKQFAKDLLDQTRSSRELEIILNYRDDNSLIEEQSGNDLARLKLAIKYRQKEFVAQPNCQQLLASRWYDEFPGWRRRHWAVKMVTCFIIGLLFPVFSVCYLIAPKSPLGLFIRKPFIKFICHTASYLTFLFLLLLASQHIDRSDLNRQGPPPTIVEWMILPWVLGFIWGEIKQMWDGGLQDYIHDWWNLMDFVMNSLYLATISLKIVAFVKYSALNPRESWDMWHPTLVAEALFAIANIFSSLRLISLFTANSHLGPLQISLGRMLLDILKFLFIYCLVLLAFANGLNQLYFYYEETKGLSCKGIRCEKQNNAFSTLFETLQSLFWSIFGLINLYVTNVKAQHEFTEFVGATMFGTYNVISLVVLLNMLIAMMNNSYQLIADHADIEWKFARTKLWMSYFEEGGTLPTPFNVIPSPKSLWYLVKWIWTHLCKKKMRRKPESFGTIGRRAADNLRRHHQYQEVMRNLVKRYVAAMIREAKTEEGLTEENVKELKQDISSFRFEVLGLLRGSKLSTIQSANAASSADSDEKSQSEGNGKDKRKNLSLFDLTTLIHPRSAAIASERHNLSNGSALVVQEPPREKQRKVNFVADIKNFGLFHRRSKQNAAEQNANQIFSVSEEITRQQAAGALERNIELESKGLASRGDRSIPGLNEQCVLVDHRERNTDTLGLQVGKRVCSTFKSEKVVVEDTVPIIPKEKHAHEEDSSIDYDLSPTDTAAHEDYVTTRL

[6] = molecular target: Short transient receptor potential channel 4 (Mus musculus) (UniProt Q9QUQ5); assay: inhibitors of mouse TRPC4 channel, confirmation, cell-based, second round, Fluo4, HEK293 TRPC4beta/mu-opioid, 1 µM (AID 2637;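 active = calcium signal ratio cut to more than 3 SD under the fully stimulated control mean yet still positive, in both repeats and the primary screen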); details: Fluo4 calcium flux, DAMGO, at 1 µM; stronger effect = higher value
[7] = molecular target: Short transient receptor potential channel 4 (Mus musculus) (UniProt Q9QUQ5); assay: TRPC4 positive allosteric modulators, dose response, cell-based, HEK293 TRPC4/mu-opioid, Fluo-4 calcium, EC20 DAMGO (AID 434941);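 note: calcium entry triggered by an EC20 dose of DAMGO at the co-expressed mu-opioid receptor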
[8] = molecular target: Short transient receptor potential channel 4 (Mus musculus) (UniProt Q9QUQ5); assay: mouse TRPC4 channel inhibitors, dose response, cell-based, HEK293 TRPC4/mu-opioid, Fluo-4 calcium (AID 434942;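 active = primary screen inhibitor hit that blocks the TRPC4 channel at some tested dose, yielding a dose curve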)
[9] = molecular target: Short transient receptor potential channel 6 (Mus musculus) (UniProt Q61143); assay: inhibition of mouse TRPC6 channel, confirmation, selectivity assay for TRPC4 inhibitor project, cell-based, HEK293, membrane potential dye, duplicate (AID 434948;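 active = active in primary screen and both duplicates, each dropping signal beyond three positive-control SD with fluorescence still positive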); details: HEK293 TRPC6, membrane potential dye fluorescence, at 10 µM, stimulated with maximal-effect acetylcholine; stronger effect = higher value
Sequence of Short transient receptor potential channel 6 (Mus musculus) (Q61143 whole entry, looked up): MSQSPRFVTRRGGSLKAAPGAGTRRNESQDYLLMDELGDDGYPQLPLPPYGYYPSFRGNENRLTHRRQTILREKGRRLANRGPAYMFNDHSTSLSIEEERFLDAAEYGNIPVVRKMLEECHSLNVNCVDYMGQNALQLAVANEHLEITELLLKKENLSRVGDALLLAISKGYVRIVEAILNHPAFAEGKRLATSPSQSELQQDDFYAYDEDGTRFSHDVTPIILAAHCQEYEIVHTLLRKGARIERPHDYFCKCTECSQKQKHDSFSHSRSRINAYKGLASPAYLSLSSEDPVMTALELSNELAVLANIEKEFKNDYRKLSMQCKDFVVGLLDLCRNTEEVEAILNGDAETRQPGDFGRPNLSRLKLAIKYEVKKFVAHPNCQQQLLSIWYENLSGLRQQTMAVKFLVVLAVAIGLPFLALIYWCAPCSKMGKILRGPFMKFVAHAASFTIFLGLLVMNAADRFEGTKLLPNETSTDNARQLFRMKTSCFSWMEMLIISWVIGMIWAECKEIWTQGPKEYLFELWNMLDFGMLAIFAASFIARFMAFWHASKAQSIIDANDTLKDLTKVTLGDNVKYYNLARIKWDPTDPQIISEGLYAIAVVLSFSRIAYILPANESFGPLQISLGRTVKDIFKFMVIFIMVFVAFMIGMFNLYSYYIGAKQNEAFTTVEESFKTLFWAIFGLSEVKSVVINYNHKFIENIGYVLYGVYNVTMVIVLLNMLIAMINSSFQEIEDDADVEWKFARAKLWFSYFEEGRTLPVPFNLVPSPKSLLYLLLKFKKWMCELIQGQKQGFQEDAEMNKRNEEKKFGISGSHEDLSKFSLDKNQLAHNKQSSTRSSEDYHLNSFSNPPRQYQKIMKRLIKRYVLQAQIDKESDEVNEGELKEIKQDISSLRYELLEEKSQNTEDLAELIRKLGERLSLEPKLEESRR

[10] = molecular target: Short transient receptor potential channel 6 (Mus musculus) (UniProt Q61143); assay: activation of mouse TRPC6 channel, confirmation, selectivity assay for TRPC4 activator project, cell-based, HEK293, membrane potential dye, duplicate (AID 434950;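 active = membrane potential signal rise above negative control mean plus 3 SD in both duplicates, also active in the earlier TRPC4 screen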;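 for activation: 0% = buffer only wells and 100% = acetylcholine maximal-effect wells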); details: HEK293 TRPC6, membrane potential fluorescence, at 10 µM; stronger effect = higher value
[11] = molecular target: Short transient receptor potential channel 6 (Mus musculus) (UniProt Q61143); assay: TRPC6 potentiation by TRPC4 potentiator hits, confirmation, selectivity assay for TRPC4 potentiator project, HEK293 cells, membrane potential dye, duplicate (AID 434952;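 active = compound raising the membrane signal above positive-control mean plus 3 SD in both repeats, and a primary screen hit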); details: HEK293 TRPC6, membrane potential dye fluorescence, at 10 µM, maximal acetylcholine added after compound; stronger effect = higher value
[12] = molecular target: Short transient receptor potential channel 4 (Mus musculus) (UniProt Q9QUQ5); assay: calcium flux activators in TRPC4/5HT1a cells, counter-screen for TRPC4 activator project, cell-based, second counter screen, HEK293 TRPC4/5HT1a, Fluo-4 (AID 434977;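 active = calcium signal rise above buffer-control mean plus 5 SD in both duplicates, and also a hit in the primary screen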;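 for activation: plate controls were assay buffer for no effect and maximal serotonin response for full effect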); details: Fluo-4 calcium flux, at 10 µM; stronger effect = higher value
[13] = calcium flux inhibitors in TRPC4/5HT1a cells, confirmation, counter-screen for TRPC4 inhibitor project, cell-based, second counter screen, HEK293 TRPC4/5HT1a, Fluo-4 (AID 434978;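 active = primary screen active whose calcium signal fell more than 3 SD beyond the full-serotonin control mean in both duplicate plates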;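 note: serotonin given first at submaximal then at maximal dose after compound preincubation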); details: Fluo-4 calcium flux, at 10 µM, serotonin added to trigger calcium flux; stronger effect = higher value
[14] = system: TRPC4 (mouse), co-expressed with 5HT1a in HEK293; assay: calcium flux potentiators in TRPC4/5HT1a cells, confirmation, counter-screen for TRPC4 potentiator project, cell-based, second counter screen, HEK293 TRPC4/5HT1a, Fluo-4 (AID 434979;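 active = signal rise over 3 SD above mean of control wells given weak agonist, in both repeats and first screen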); details: Fluo-4 calcium flux, at 10 µM, serotonin added at its EC20 dose; stronger effect = higher value
[15] = calcium flux activation in mu-opioid HEK293 cells, confirmation, counter-screen for TRPC4 activator project, cell-based, HEK293 mu-opioid receptor line (AID 449723;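 active = hit in primary screen, with calcium signal over 5 SD above buffer well mean in both duplicates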;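 note: counter screen cells carry the mu-opioid receptor alone and lack TRPC4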); details: Fluo-4 calcium fluorescence, at 10 µM; stronger effect = higher value
[16] = calcium flux enhancement in mu-opioid HEK293 cells, confirmation, counter-screen for TRPC4 allosteric potentiator project, cell-based, HEK293 mu-opioid receptor line (AID 449724;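 active = calcium signal rise more than 3 SD above the low-dose agonist control mean, in both duplicate plates and the primary screen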;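 note: HEK293 cells carrying mu-opioid receptor only with no TRPC4 channel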); details: Fluo-4 calcium flux, at 10 µM, compound added before EC20 DAMGO stimulus; stronger effect = higher value

CCCCN(CC)CCNC(=O)c1cc2c(C)nc3ccccc3c2o1
inactive: outcome [2] | outcome [3] | outcome [4] | outcome [5] | outcome [6] | outcome [7] | outcome [8] | outcome [9] | outcome [10] | outcome [11] | outcome [13] | outcome [14] | outcome [15] | outcome [16]
active: activation [1] 128% | activation [12] 42.6%

Cc1cc(C)cc(C(=O)N(CCc2ccccc2)C2=CC3CCC(C2)N3C)c1 (stereo not given)
inactive: outcome [3] | outcome [4] | outcome [5] | outcome [6] | outcome [7] | outcome [8] | outcome [9] | outcome [11] | outcome [12] | outcome [13] | outcome [14] | outcome [15] | outcome [16]
active: activation [1] 86% | activation [2] 57% | activation [10] 67%

Cc1cc(OCCCn2ccnc2)ccc1[N+](=O)[O-]
active: activation [1] 134% | potentiation [14] 18.2%
inactive: outcome [2] | outcome [3] | outcome [4] | outcome [5] | outcome [6] | outcome [7] | outcome [8] | outcome [9] | outcome [10] | outcome [11] | outcome [12] | outcome [13] | outcome [15] | outcome [16]

CCN(CC)CCSc1nc2ccc(OC)cc2[nH]1
inactive: outcome [3] | outcome [4] | outcome [5] | outcome [6] | outcome [7] | outcome [8] | outcome [9] | outcome [10] | outcome [11] | outcome [13] | outcome [14] | outcome [15] | outcome [16]
active: activation [1] 90% | activation [2] 60% | activation [12] 31.6%

Cc1ccc2c(C)c(C(=O)N(Cc3cccs3)C3CCS(=O)(=O)C3)oc2c1 (stereo not given)
inactive: outcome [1] | outcome [2] | outcome [3] | outcome [4] | outcome [5] | outcome [6] | outcome [7] | outcome [8] | outcome [9] | outcome [11] | outcome [12] | outcome [13] | outcome [14] | outcome [15] | outcome [16]
active: activation [10] 34.5%

CCCCN(C)CCCNC(=O)CN1N=C(c2ccc(Cl)cc2)CCC1=O
inactive: outcome [1] | outcome [2] | outcome [3] | outcome [4] | outcome [5] | outcome [6] | outcome [7] | outcome [8] | outcome [9] | outcome [11] | outcome [13] | outcome [15] | outcome [16]
active: activation [10] 30% | activation [12] 16.6% | potentiation [14] 21.3%

Cc1nc(NCC(c2ccccc2)N(C)C)c2c(C)c(C)sc2n1 (stereo not given)
active: activation [1] 204% | activation [2] 78% | activation [12] 27.8%
inactive: outcome [3] | outcome [4] | outcome [5] | outcome [6] | outcome [7] | outcome [8] | outcome [9] | outcome [10] | outcome [11] | outcome [13] | outcome [14] | outcome [15] | outcome [16]

CCC1(c2ccc(F)cc2)NC(=O)N(CC(=O)c2cc(C)n(C3CC3)c2C)C1=O (stereo not given)
inactive: outcome [1] | outcome [2] | outcome [3] | outcome [5] | outcome [6] | outcome [7] | outcome [8] | outcome [9] | outcome [10] | outcome [11] | outcome [13] | outcome [16]
active: potentiation [4] 16% | activation [12] 27% | potentiation [14] 24.5% | activation [15] 13.8%

CN(C)C(CNC(=O)c1ccc2ccccc2n1)c1ccccc1 (stereo not given)
active: activation [1] 61% | activation [10] 54%
inactive: outcome [2] | outcome [3] | outcome [4] | outcome [5] | outcome [6] | outcome [7] | outcome [8] | outcome [9] | outcome [11] | outcome [12] | outcome [13] | outcome [14] | outcome [15] | outcome [16]

CC1CC(C)CN(CCCNC(=O)COc2cc(=O)n(C)c3ccccc23)C1 (stereo not given)
active: activation [1] 88% | activation [2] 80% | activation [12] 23.2% | potentiation [14] 26.9%
inactive: outcome [3] | outcome [4] | outcome [5] | outcome [6] | outcome [7] | outcome [8] | outcome [9] | outcome [10] | outcome [11] | outcome [13] | outcome [15] | outcome [16]

CN(C)C(CNC(=O)/C=C/c1cccc(Cl)c1)c1ccccc1 (stereo not given)
active: activation [1] 148% | activation [2] 83% | activation [10] 49%
inactive: outcome [3] | outcome [4] | outcome [5] | outcome [6] | outcome [7] | outcome [8] | outcome [9] | outcome [11] | outcome [12] | outcome [13] | outcome [14] | outcome [15] | outcome [16]

Cc1ccc(-n2cc(CNCC3CC(=O)N(C4CC4)C3)c(-c3cccc(C)c3)n2)cc1 (stereo not given)
inactive: outcome [2] | outcome [3] | outcome [4] | outcome [5] | outcome [6] | outcome [7] | outcome [8] | outcome [9] | outcome [11] | outcome [12] | outcome [13] | outcome [14] | outcome [15] | outcome [16]
active: activation [1] 165% | activation [10] 52.5%

CN(C)CCCN(C(=O)c1ccc(S(=O)(=O)N2CCCc3ccccc32)cc1)c1nc2ccc(F)cc2s1
inactive: outcome [2] | outcome [3] | outcome [4] | outcome [5] | outcome [6] | outcome [7] | outcome [8] | outcome [9] | outcome [10] | outcome [11] | outcome [12] | outcome [13] | outcome [14] | outcome [16]
active: activation [1] 134% | activation [15] 14.7%

CCn1c(N2CCN(Cc3ccc([N+](=O)[O-])cc3)CC2)nc2ccccc21
inactive: outcome [3] | outcome [4] | outcome [5] | outcome [6] | outcome [7] | outcome [8] | outcome [9] | outcome [10] | outcome [11] | outcome [13] | outcome [15] | outcome [16]
active: activation [1] 100% | activation [2] 83% | activation [12] 22% | potentiation [14] 18.3%

Cc1ccc(C2N(c3ccc(Cl)c(Cl)c3)C(=O)C3CCCN32)o1 (stereo not given)
active: activation [1] 53% | potentiation [3] 9% | potentiation [4] 22% | activation [12] 13.8% | potentiation [14] 20%
inactive: outcome [2] | outcome [5] | outcome [6] | outcome [7] | outcome [8] | outcome [9] | outcome [10] | outcome [11] | outcome [13] | outcome [15] | outcome [16]
